Several values for one entry are separate records, joined by “and”; a condition that tells them apart may be missing. Identical values can stand only once. The campaign covered roughly 130,000 compounds. About 350 (0.27%) were called active. No stated cut-off is given here; in the data, active means z-score below about -2 (passing the limit was not always enough); inactive means the rest. The entries come from a sample that favours actives as a whole.

This experiment can be described thus: PubChem AID 504770. As to conditions: E. coli YBA685 rctB-dependent plasmid, OD600 growth, 3 h; hits give low values.
For the compound `O=C(CCc1ccccc1)Nc1nnc(SCC(=O)N2CCCCCC2)s1`, the z-score is -0.2 (inactive). On to `O=C(O)C(Cc1ccccc1)Nc1ncnc2sc3c(c12)CCC3` (stereo not given), for which the z-score was 0.65 (inactive). With `CCNCC(=O)Nc1ccc(NC(C)=O)cc1` the figure was 0.15 (inactive); with `CC(OC(=O)C1CCN(C(=O)c2ccc(Cl)cc2)CC1)C(=O)NC1CC1` (stereo not given), 1.3 (inactive). The result for `CC1(C)COC(Nc2ccc(Cl)c(Cl)c2)=N1` reads -0.6 (inactive). With `O=C(OCC(=O)N1CCCC1)c1ccccc1OCc1ccccc1Cl` the figure was 0.2 (inactive); with `COc1ccc(C(=O)Nc2ccc(-n3nncc3-c3ccccc3)cc2)cc1`, -0.9 (inactive).

With `Cc1nc2c3ccccc3n3c(CCCC(=O)NCc4ccccn4)nnc3n2n1`, the z-score was 1.15 (inactive).

As for `O=C(CCS(=O)(=O)c1cc(Br)cc2c1N(C(=O)C1CC1)CC2)NCc1ccc(F)cc1`, the z-score was -0.8 (inactive).

For `Cc1c(OCC#N)ccc2c3c(c(=O)oc12)CCC3`, the z-score was -0.7 (inactive).

`NC(=O)CSc1ccccc1NC(=O)c1cc(-c2cccs2)nn1-c1ccccc1`: the z-score was 3.15 (inactive). In the case of `CN1CCC(OC(=O)c2ccc3c(c2)OCCO3)CC1`, the z-score was -0.5 (inactive).

Turning to `Cc1ccc(C(=O)C(C)Sc2nnc3ccccn23)cc1` (stereo not given), the z-score was -0.05 (inactive). `Cc1cccc(CC2(Cc3cccc(C)c3)C(=O)OC(C)(C)OC2=O)c1`: the z-score was 0.1 (inactive).

`Oc1c(Cl)cc(Cl)c(Cl)c1Cc1c(O)c(Cl)cc(Cl)c1Cl`: the z-score was -3.25 (active). The result for `CC1CCCC(C)N1C(=O)COC(=O)c1ccccc1I` (stereo not given) reads 1.25 (inactive). With `COc1ccc(NC(=O)c2cc(F)cc3c2OCOC3)cc1` the figure was 1.45 (inactive); with `CC(=O)Oc1cccc2c1C(=O)C=CC2=O`, -6.5 (active). Turning to `CC(NC(=O)CC1=NS(=O)(=O)c2ccccc2N1)c1ccccc1` (stereo not given), the z-score was 0.8 (inactive).

Regarding `N#Cc1c(C(F)(F)F)cc(=O)[nH]c1S`, the z-score is -0.6 (inactive).

In the case of `O=C1c2ccc(-c3nc4ccc(Cl)cc4c(=O)o3)cc2C(=O)N1CC1CCCO1` (stereo not given), the z-score was -0.25 (inactive).

For the compound `Cc1cccc(C(=O)Nc2nnc(/N=C/c3ccc(Br)s3)s2)c1`, the z-score is -0.85 (inactive). For the compound `Cc1csc(=O)n1CC(=O)OCC(=O)c1ccc(Cl)s1`, the z-score is 1.15 (inactive). The result for `O=C(Nc1ccc(Cl)c(Cl)c1)Nc1ccnn1C1CCCCC1` reads -1.3 (inactive). With `CCCN1CCC(NC(=S)Nc2ccc3c(c2)OCO3)CC1` the figure was 1.7 (inactive); with `CCOC(=O)N1CCN(c2nc(-c3ccccc3)no2)CC1`, 0 (inactive).

Take `Cc1ccccc1C(=O)Nc1ccccc1N1CCN(C)CC1`: the z-score is 0.25 (inactive). The result for `CCSc1nnc(SCC(=O)c2ccc3[nH]c(=O)[nH]c3c2)s1` reads 1.6 (inactive). With `O=c1c(/C=N\O)coc2ccc(F)cc12` the figure was 1.15 (inactive). With `CN(C)[C@@H]1C(=O)C(C(N)=O)=C(O)[C@@]2(O)C(=O)C3=C(O)c4c(O)ccc(Cl)c4[C@@H](O)[C@H]3C[C@@H]12` the figure was -2.25 (active); with `O=C(COc1c(-c2ccco2)oc2ccccc2c1=O)NCCc1ccccc1`, 0.9 (inactive); with `COc1ccc(-c2cc(C(=O)NCCCN3CCOCC3)no2)cc1`, 0.4 (inactive).

For `N#CC1=C(N)C(C#N)(C#N)C(c2cccs2)C=C1C1CC1` (stereo not given), the z-score was -0.95 (inactive).

Consider `COc1cc(/C=C2/C(=O)Nc3cc(Cl)ccc32)cc(OC)c1O`, for which the z-score is 0.9 (inactive).

Turning to `Cc1oc2cc(O)ccc2c(=O)c1-c1nc2ccccc2[nH]1`, the z-score is -0.6 (inactive). With `O=C1CCc2cc(S(=O)(=O)NCC3CCCO3)cc3c2N1CC3` (stereo not given) the figure was 0.8 (inactive).

Turning to `CCCc1cc(=O)[nH]c2c1c(C)nn2-c1cccc(F)c1`, the z-score was 2.25 (inactive). Take `C(=C\c1ccccc1)/CNCCCN1CCOCC1`: the z-score was -0.45 (inactive).

With `N#Cc1c(=O)c2nc(NCCc3ccccc3)ncc2n2c(=O)c3cc(Br)ccc3[nH]c12`, the z-score is -1.25 (inactive).

As for `O=C(CNC1CCCC1)Nc1ccc(N2CCCC2)cc1`, the z-score was -0.15 (inactive). Take `OCc1nc(-c2ccccc2)cs1`: the z-score is -0.45 (inactive).

In the case of `COC(=O)c1ccc(CNC(=O)C(C)Sc2ccccc2)cc1` (stereo not given), the z-score was -0.15 (inactive). As for `CC(C)CNC(=O)c1cc(-c2ccc(Br)cc2)on1`, the z-score was -0.2 (inactive). `COc1ccc(-c2nc3cc(N=Cc4cccc(OC)c4O)ccc3o2)cc1`: the z-score is 0.1 (inactive). The result for `CC1CCCCC1NC(=O)COC(=O)c1nc(Cl)ccc1Cl` (stereo not given) reads -0.55 (inactive); that for `O=C(c1[nH]nc2c1CCc1ccccc1-2)N1CCCC1`, -0.15 (inactive).

Regarding `O=C1NCCCCC1NC(=S)Nc1ccccc1` (stereo not given), the z-score is -0.25 (inactive). Turning to `CCCCn1c2ccccc2c2n[nH]c(=S)nc21`, the z-score was -0.4 (inactive) and 1.45 (inactive). With `O=C(Cn1c(=O)oc2cc(S(=O)(=O)NCc3ccccc3)ccc21)NC1CCCC1` the figure was 2.3 (inactive); with `CCN1CCN(C(=O)c2ccc(/C=C3/Sc4ccccc4N(Cc4ccccc4C)C3=O)cc2)CC1`, 0.25 (inactive); with `c1ccn2c(c1)nc1nc3nonc3nc12`, -5.05 (active). `CCc1ccc(C(=O)COC(=O)c2cccc(-n3cccc3)c2)s1`: the z-score was 1.2 (inactive). With `CC(C)(C)c1ccc(CNCc2ccco2)cc1` the figure was 0.35 (inactive); with `CCc1ccc(C(=O)CCC(=O)O)s1`, -3.1 (active); with `O=C(CCn1c(=O)oc2ccccc21)Sc1ccc(C(F)(F)F)cc1`, 0.8 (inactive). The result for `C=CCNc1nc(OC)nc(OC)n1` reads 0.15 (inactive); that for `CC1CC(C)CN(c2nc3ccccc3c(=O)n2-c2ccc(Cl)cc2)C1` (stereo not given), -1.35 (inactive). The result for `N#CC(C#N)=Cc1ccc(-c2cccc(C(=O)O)c2)o1` reads 1.85 (inactive).

As to `Cc1ccc(NC(=O)Cn2cc3c(n2)CCC(C)C3)c(Cl)c1` (stereo not given), the z-score was -0.6 (inactive).

As for `Cc1cccc(-n2nc(C)c3c(C)cc(=O)oc32)c1`, the z-score is -3.15 (active). With `Cc1ccc(C(C(=O)NCc2ccccc2)N(Cc2ccco2)C(=O)Cn2nnc3ccccc32)cc1` (stereo not given) the figure was -0.35 (inactive).

For `CCCCSc1nnc2c(=O)[nH]c(=O)[nH]c2n1`, the z-score is -1.6 (inactive). The result for `CCCOc1ccc(C2C3=C(CCCC3=O)OC3=C2C(=O)CCC3)cc1` reads -0.45 (inactive); that for `CC(CC(=O)OCc1ncc(-c2ccccc2)o1)c1ccccc1` (stereo not given), 0.65 (inactive).

With `Cc1c(C(=O)NC2CCCCC2)sc2nc(-c3ccc(F)cc3)cn12`, the z-score was 0.15 (inactive). With `CC(C(=O)O)C(C(=O)O)C(C)c1ccccc1` (stereo not given) the figure was -0.7 (inactive); with `C/C=C/C(=O)Nc1ccc(N2CCN(c3ccc(C(F)(F)F)cn3)CC2)nc1`, 0.05 (inactive). With `C=CCNc1nc(SC)nc2ccccc12` the figure was 1.45 (inactive); with `COC(=O)CC1=C(C(=O)OC)C2(C(=O)N1)C(C#N)=C(N)Oc1ccccc12` (stereo not given), 0.45 (inactive).

On to `CCOC(=O)/C(=C(/C)N1CCCC1)P(=S)(N1CCOCC1)N1CCOCC1`, for which the z-score is -1.8 (inactive). The result for `CN(C)c1ccc(/C=N/S(=O)(=O)c2ccccc2)cc1` reads -1.15 (inactive). `CCCc1nc2c3ccccc3ncn2n1`: the z-score was -5.5 (active). For the compound `Cc1nn(-c2ccccc2)c(OC(=O)c2ccc(Br)o2)c1Sc1ccccc1`, the z-score was 0 (inactive). With `Cc1nn(CCCC(=O)NCCC2=CCCCC2)c(=O)c2nccn12` the figure was 0.9 (inactive). The result for `O=C1NN(c2ccc(Cl)c(Cl)c2)C(=O)/C1=C\C=C\c1ccccc1` reads 0.25 (inactive); that for `O=C1C(=O)N(CCO)C(c2ccccc2)/C1=C(/O)c1ccccc1` (stereo not given), -0.3 (inactive); that for `N#Cc1c(SCC(=O)C23CC4CC(CC(C4)C2)C3)sc2c(=O)[nH]c(=O)[nH]c12`, -0.7 (inactive).

`CC(=O)Oc1cccc2c1OC(C)(C)C2`: the z-score was 1.6 (inactive). The result for `O=C(Nc1ccc(F)cc1)n1ncc2cc(Cl)ccc21` reads 1.1 (inactive); that for `Cc1c(CCN)sc2nc(-c3ccc(Cl)cc3)nn12`, 0.25 (inactive); that for `CCOC(=O)C(Cc1ccccc1)C(=O)Nc1cccc(C)n1` (stereo not given), -0.4 (inactive). With `CCOC(=O)c1c(NC(=O)c2cc3ccccc3o2)sc2c1CC(C)(C)OC2`, the z-score is 1.4 (inactive). The result for `Cc1ccc(-c2nnc(NCc3ccco3)c3ccccc23)cc1C` reads -0.6 (inactive); that for `CCc1cccc(NC(=O)CC(=O)Nc2ccc3nc4n(c(=O)c3c2)CCCCC4)c1`, 0.6 (inactive); that for `CC(C)CNC(=O)c1ccc(N(C)C)cc1`, -1.2 (inactive).
